The results in this text go back to PubChem BioAssay (NCATS).

The target of assay [1] is Lysosomal acid glucosylceramidase (Homo sapiens) (UniProt P04062). Briefly: Glucocerebrosidase-p2 (AID 348; in the data active = potency below about 10 µM; also: potency is read from the fitted curve at half-maximal effect). The note with it: purified GBA, blue fluorogenic substrate, 40 min. The essentials:
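Normal human glucocerebrosidase (0.2 nM) with blue fluorogenic substrate (80 uM final) in citrate/phosphate pH 5.9 with 10mM sodium taurocholate, 0.01% tween-20; 40 min RT, NaOH/glycine stop; fluorescence Ex 365/Em 440; AC50 from a titration from 0.6 nM upwards.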

The nature of assay [2]: AP1 Signaling Pathway (AID 357; active = well fitted curve in either direction with a large enough effect, not every such curve was filed as active; also: % is scaled to controls: 0 for no effect and ±100 for the full control effect). The note with it: ME-180 AP-1-bla reporter, EGF-induced, beta-lactamase ratio, 5 h; at 7.69 µM (top of the series) unless noted. The essentials: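 AP-1-bla ME-180 cells with beta-lactamase reporter under AP-1 response element, stimulated with EC50 EGF; compounds titrated, 5 hours at 37 degrees Celsius. CCF4 read at 460/530 nm ratio; positive and negative modulators judged by AC50.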

In assay [3] the target is Cytochrome P450 1A2 (Homo sapiens) (UniProt P05177). Kind of assay: p450-cyp1a2 (AID 410). Also: potency is read from the fitted curve at half-maximal effect.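 As to activity change, negative = inhibition: -100% = full effect of reference inhibitor.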 Conditions: recombinant CYP1A2, luciferin-ME demethylation, luminescence; series mostly up to 57 µM. In short, it runs like this: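 Luminescent demethylation readout: Luciferin-ME (100uM, equal to Km) turned over by 20nM CYP1A2 for 60 min at room temperature after NADPH regeneration addition, following 10 min compound preincubation. Normalization used 57 uM furafylline as full inhibition.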
Cytochrome P450 1A2 (Homo sapiens), sequence (P05177 whole entry, looked up): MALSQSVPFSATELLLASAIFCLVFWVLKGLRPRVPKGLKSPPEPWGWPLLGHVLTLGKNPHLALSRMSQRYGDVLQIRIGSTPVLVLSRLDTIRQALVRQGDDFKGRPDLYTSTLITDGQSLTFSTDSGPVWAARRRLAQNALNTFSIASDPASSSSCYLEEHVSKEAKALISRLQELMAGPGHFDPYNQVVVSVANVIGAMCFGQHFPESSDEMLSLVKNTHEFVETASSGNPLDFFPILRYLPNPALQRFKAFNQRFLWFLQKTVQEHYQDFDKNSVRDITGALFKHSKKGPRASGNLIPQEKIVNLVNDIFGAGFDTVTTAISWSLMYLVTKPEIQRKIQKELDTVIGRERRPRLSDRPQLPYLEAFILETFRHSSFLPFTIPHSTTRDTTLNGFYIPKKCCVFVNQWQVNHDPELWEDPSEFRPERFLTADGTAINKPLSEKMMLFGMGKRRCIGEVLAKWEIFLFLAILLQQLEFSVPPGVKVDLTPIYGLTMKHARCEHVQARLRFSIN

The nature of assay [4]: Stat Signaling Pathway (AID 446; active = well fitted curve in either direction with a large enough effect, not every such curve was filed as active;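 also: ME-180 cervical cancer cells given 40 pM IL-6 alongside compound; SIE-controlled beta-lactamase reporter measured as 460/530 nm FRET emission ratio; % is scaled to controls: 0 for no effect and ±100 for the full control effect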). Conditions: ME-180 SIE beta-lactamase reporter, IL-6 stimulated, 5 h; at 7.69 µM (top of the series) unless noted. The essentials:
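Compound effects on IL-6-induced STAT reporter activity were measured in ME-180 cells. After overnight culture, cells were co-treated with 40 pM IL-6 for 5 hrs before beta-lactamase substrate loading at room temperature.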

The target of assay [5] is Glucocorticoid receptor (Homo sapiens) (UniProt P04150). Kind of assay: GR-EFC Redistribution (AID 451). Also: potency is read from the fitted curve at half-maximal effect. Conditions: CHO-K1 GR-EFC translocation, beta-gal luminescence, 2 h. The essentials: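 CHO-K1 cells expressing nuclear EA and GR-ED fragments of b-gal; compounds titrated up to 46 uM final, 2 h at 37 C. GR nuclear translocation read as complemented b-gal luminescence after 1 h RT detection.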
Glucocorticoid receptor (Homo sapiens), sequence (P04150 whole entry, looked up, the tested form may be a part): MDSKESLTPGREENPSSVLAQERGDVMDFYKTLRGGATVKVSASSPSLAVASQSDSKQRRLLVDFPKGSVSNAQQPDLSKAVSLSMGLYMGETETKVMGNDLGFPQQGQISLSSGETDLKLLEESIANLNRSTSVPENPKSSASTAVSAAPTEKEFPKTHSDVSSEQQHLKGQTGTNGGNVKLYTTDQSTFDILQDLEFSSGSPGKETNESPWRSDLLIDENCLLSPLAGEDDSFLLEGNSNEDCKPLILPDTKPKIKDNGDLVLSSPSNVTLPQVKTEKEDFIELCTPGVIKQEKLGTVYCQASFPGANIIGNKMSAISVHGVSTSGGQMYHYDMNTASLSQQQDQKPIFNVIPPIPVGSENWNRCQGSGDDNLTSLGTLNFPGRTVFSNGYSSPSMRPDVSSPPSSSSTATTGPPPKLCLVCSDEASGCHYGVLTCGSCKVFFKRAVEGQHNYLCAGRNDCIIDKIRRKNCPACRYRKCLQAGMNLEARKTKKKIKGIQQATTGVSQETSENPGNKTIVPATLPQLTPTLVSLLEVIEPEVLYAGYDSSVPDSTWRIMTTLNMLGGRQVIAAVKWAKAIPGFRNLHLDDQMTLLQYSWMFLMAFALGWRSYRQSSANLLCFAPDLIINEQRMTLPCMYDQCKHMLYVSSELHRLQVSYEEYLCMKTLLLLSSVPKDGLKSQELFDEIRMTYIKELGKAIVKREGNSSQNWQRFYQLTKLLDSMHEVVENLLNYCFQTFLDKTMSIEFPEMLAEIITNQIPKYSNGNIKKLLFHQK

The target of assay [6] is Mitogen-activated protein kinase 10 (Mus musculus) (UniProt Q61831). Briefly: JNK3 AlphaScreen Assay (AID 530; active = well fitted curve in either direction with a large enough effect, not every such curve was filed as active;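 also: kinase came from lysate of stimulated human HepG2 cells; signal reports phosphorylation of biotinylated GST-cJun 1-79 at Ser73 with 10 µM ATP; % is scaled to controls: 0 for no effect and ±100 for the full control effect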). Conditions: JNK3 lysate, c-Jun phosphorylation; series mostly up to 57.1 µM. The essentials:
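Activity was read by AlphaScreen after JNK3-containing HepG2 lysate (cytokine pre-activated) phosphorylated biotinylated GST-cJun with 10 uM ATP at room temperature. Phospho-Ser73 cJun antibody with Protein-A acceptor beads provided detection.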
(Alpha assays give light when donor and acceptor beads are brought close together.)

Assay [7] addresses 3',5'-cyclic-AMP phosphodiesterase 4B (Homo sapiens) (UniProt Q07343). Kind of assay: qHTS Assay for Inhibitors of PDE-IV (AID 607; active = well fitted activation curve with a large enough effect in the main read-out, with a control signal flat, not every such curve was filed as active; also: % of control where 0% means no effect). Conditions: HEK293 ACTOne CNG channel cells, membrane potential fluorescence; series mostly up to 22.9 µM. In short, it runs like this:
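ACTOne HEK293 cells carry a modified cAMP-gated CNG channel and express endogenous PDE4; plated 1000 cells/well, compounds up to 22.9 uM final. Membrane-potential dye fluorescence (ex 535/em 590) was read; parental cells received 10 uM forskolin + 100 uM RO 20-1724.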
Background: qHTS replaces the single test concentration by a dilution series.

Assay [8] addresses Cytochrome P450 3A4 (Homo sapiens) (UniProt P08684). Kind of assay: qHTS Assay for Activators of Cytochrome P450 3A4 (AID 885; active = well fitted curve in the direction sought with a large enough effect; an effect the other way counts as inactive or inconclusive; also: nearly all actives have a fitted effect of over 65% in size; also: potency is read from the fitted curve at half-maximal effect). The note with it: recombinant CYP3A4, Luciferin-PPXE luminescence, 60 min; series mostly up to 57.1 µM. The essentials:
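CYP3A4 activity: Luciferin-PPXE O-dealkylation, 25uM substrate, 200mM KPO4, RT throughout. Read-out is luciferase luminescence; higher values reflect activation.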

A short description of assay [9]: qHTS Assay for Lipid Storage Modulators (AID 1519). Conditions: Drosophila S3 cells, BODIPY lipid droplet/cell ratio, laser cytometry, cells loaded with oleic acid; for activity change, negative = inhibition: at 57.5 µM (top of the series). The essentials: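 Cells seeded at 5,000 per well were treated with compounds over a concentration series and loaded with oleic acid (400 uM, as added). Lipid droplet fluorescence (488 nm excitation, 500-530 nm channel) was read by laser-scanning cytometry and normalized to 20 uM Triacsin C.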

Assay [10] is described as follows: Primary qHTS for small molecule stabilizers of the endoplasmic reticulum resident proteome: Secreted ER Calcium Modulated Protein (SERCaMP) assay (AID 1508630; active = well fitted curve in the direction sought with a large enough effect; an effect the other way counts as inactive or inconclusive; also: % is scaled to controls: 0 for no effect and ±100 for the full control effect). The note with it: SH-SY5Y GLuc-SERCaMP (Gaussia luciferase released on ER calcium loss) secretion, thapsigargin, luminescence; series mostly up to 38.4 µM. In short, it runs like this:
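The SH-SY5Y reporter protocol was run at 3 concentrations up to 38.3 uM (primary) or 11 concentrations (follow-up): 16 h compound, 100 nM thapsigargin for 4 h, then extracellular luciferase luminescence.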

For assay [11], the target named is Cytochrome P450 3A4 (Homo sapiens) (UniProt P08684). Briefly: qHTS Assay for Inhibitors and Substrates of Cytochrome P450 3A4 (AID 884; active = well fitted curve in the direction sought with a large enough effect; an effect the other way counts as inactive or inconclusive; also: nearly all actives have a fitted effect of over 50% in size; also: potency is read from the fitted curve at half-maximal effect). Conditions: recombinant CYP3A4, Luciferin-PPXE luminescence; series mostly up to 57.1 µM. In short, it runs like this: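 Luminescent readout of luciferin produced by CYP3A4 (20 nM) dealkylation of Luciferin-PPXE, 25 uM (its KM). NADPH-driven reaction ran 60 min at RT after 10 min compound preincubation; data scaled to 57 uM ketoconazole as 100% inhibition.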
Cytochrome P450 3A4 (Homo sapiens), sequence (P08684 whole entry, looked up): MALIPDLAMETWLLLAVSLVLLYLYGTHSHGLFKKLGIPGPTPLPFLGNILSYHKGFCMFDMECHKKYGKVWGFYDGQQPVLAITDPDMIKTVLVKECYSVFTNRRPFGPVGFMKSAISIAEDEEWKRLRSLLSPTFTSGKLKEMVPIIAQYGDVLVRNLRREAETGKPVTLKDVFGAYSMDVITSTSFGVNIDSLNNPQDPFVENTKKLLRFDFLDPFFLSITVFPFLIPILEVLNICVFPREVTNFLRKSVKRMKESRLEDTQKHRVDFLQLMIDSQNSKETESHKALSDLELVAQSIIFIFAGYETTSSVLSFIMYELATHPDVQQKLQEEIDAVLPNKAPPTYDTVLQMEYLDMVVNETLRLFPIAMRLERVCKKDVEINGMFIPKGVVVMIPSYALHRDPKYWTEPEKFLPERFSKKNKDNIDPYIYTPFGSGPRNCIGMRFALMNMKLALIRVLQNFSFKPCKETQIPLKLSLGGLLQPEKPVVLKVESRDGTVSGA

Assay [12] can be described thus: qHTS Assay for Identification of Small Molecule Agonists for Hypoxia Response Element Signaling Pathway (AID 914; active = well fitted activation curve with a large enough effect in the signal ratio, with a control signal flat, not every such curve was filed as active; the % refers to the signal ratio; also: % of control where 0% means no effect). Conditions: ME-180 (cervical carcinoma) HRE-bla reporter, beta-lactamase ratio, CoCl2, 17 h; activation: stronger effect = higher value. In short, it runs like this: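 Compounds in a titration series were added to ME-180 reporter cells alongside an EC50 level of CoCl2. After 17 hours, beta-lactamase activity was read as the 460nm/530nm emission ratio of CCF4, giving AC50 values.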

Assay [13] addresses Cytochrome P450 2D6 (Homo sapiens) (UniProt P10635). Kind of assay: qHTS Assay for Inhibitors and Substrates of Cytochrome P450 2D6 (AID 891; active = well fitted curve in the direction sought with a large enough effect; an effect the other way counts as inactive or inconclusive; also: potency is read from the fitted curve at half-maximal effect; nearly all actives have a fitted effect of over 60% in size). Conditions: recombinant CYP2D6, luciferin-ME EGE luminescence; series mostly up to 57.1 µM. In short, it runs like this:
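Luminescent read-out of luciferin formed by 5 nM human CYP2D6 demethylating 30 uM Luciferin-ME EGE (Km level) over 60 min at room temperature after NADPH regeneration addition. Data normalized to full inhibition by 1.43 uM quinidine.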

The mark [14] stands for this setting: measured here: cell count channel max response.
[15] abbreviates: measured here: lipid channel max response.

Inconclusive results are not listed. The source made the active and inactive calls. Unless noted, calls follow the shape of the full dose curve.

3',5'-cyclic-AMP phosphodiesterase 4B (Homo sapiens), sequence (Q07343 whole entry, looked up): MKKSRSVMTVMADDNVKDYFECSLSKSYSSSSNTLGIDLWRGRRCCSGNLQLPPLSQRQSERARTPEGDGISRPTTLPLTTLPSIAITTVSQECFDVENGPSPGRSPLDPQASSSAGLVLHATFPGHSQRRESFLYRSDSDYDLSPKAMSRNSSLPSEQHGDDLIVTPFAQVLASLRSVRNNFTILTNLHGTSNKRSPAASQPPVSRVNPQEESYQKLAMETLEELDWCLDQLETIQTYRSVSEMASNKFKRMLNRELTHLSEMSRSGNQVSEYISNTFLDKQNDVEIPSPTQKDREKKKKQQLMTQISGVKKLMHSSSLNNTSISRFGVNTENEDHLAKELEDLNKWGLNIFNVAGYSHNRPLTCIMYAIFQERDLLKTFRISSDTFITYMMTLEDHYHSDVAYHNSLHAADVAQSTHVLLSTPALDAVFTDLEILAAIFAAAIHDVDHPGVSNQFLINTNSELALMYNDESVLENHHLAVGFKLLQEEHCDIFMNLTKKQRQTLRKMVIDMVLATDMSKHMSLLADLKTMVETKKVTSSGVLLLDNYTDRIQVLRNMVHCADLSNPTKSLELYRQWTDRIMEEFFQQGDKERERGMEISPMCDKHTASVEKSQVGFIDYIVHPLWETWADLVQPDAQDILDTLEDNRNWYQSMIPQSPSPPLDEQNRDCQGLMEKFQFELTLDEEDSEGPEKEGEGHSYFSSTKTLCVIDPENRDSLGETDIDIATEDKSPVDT
Lysosomal acid glucosylceramidase (Homo sapiens), sequence (P04062 whole entry, looked up): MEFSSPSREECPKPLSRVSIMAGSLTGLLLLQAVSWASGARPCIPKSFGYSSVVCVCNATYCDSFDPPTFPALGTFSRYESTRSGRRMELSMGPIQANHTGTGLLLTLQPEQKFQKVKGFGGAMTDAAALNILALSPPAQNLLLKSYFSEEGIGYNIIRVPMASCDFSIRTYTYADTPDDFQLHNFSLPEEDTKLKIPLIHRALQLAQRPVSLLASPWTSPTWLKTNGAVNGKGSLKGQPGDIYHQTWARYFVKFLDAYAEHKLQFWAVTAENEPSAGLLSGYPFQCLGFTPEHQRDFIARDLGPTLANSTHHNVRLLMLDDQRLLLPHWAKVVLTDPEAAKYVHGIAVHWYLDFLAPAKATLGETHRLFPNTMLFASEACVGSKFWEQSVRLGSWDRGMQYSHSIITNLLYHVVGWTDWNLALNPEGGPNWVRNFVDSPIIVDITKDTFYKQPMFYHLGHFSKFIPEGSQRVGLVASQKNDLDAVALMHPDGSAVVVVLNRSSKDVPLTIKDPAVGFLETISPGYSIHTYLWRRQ
Cytochrome P450 2D6 (Homo sapiens), sequence (P10635 whole entry, looked up): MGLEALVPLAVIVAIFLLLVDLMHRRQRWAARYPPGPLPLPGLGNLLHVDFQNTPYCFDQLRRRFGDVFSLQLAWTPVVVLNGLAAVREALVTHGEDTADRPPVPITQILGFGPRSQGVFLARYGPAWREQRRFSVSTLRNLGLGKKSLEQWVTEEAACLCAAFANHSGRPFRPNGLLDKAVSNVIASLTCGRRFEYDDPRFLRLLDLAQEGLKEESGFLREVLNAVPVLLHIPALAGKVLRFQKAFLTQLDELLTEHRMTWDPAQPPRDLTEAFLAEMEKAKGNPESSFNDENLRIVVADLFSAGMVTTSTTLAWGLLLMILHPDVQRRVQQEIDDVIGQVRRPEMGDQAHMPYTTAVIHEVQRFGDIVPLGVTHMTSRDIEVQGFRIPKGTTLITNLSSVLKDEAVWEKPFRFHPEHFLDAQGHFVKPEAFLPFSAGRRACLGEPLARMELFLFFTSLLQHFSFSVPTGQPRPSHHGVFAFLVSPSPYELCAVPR

Consider `Cn1cccc1C(=O)N1CCC2(CCCN(Cc3ccccc3)C2)CC1`, for which the figures for the Potency in [1] and in assay [5] were > 11.4 µM (inactive) and > 46 µM (inactive), respectively. Further, the activity change, negative = inhibition in [2] is -4.68% (inactive); in [9], 3.59% (inactive). Moreover, the Potency entry in assay [3], in assay [6], in [7] and in [8] was “inactive” in each case. Further, the activity, negative = inhibition in [4] was -3.12% (inactive). Moreover, the max response is 2.52% in assay [9] (setting [14]) and 8.85% in assay [9] (setting [15]). In addition, the outcome in assay [10] was inactive.

For `CC(C)CN1CCCC2(CCN(C(=O)c3cccn3C)CC2)C1`, the Potency in [1] is > 11.4 µM (inactive); in [5], > 46 µM (inactive). In addition, the activity change, negative = inhibition was -3.67% (inactive) in [2] and 6.1% (inactive) in [9]. Also, the Potency result in [3], in assay [6], in assay [7] and in [8] was “inactive” in each case. Besides, the activity, negative = inhibition in [4] was 12.4% (inactive). Besides, the max response in [9] (setting [14]) stood at 16.8%; in [9] (setting [15]) it was 26.5%. In addition, the outcome in assay [10] was inactive.

With `c1ccc(C(c2ccccc2)N2CCCC3(CCNCC3)C2)cc1`, the Potency in assay [1] is > 11.4 µM (inactive); in assay [3] it was 7.94 µM (active); in assay [5] it was > 46 µM (inactive); in assay [11], 1.26 µM (active). For the same molecule, the activity change, negative = inhibition in [2] is -3.1% (inactive); in assay [9] it was -1.73% (inactive). For the same molecule, the activity, negative = inhibition in assay [4] is 4.89% (inactive). The Potency entry in assay [6], in assay [7] and in assay [8] was “inactive” throughout. The activation in [12] is 19.3% (inactive). Further, the max response in [9] (setting [14]) was -12.4%; in [9] (setting [15]), -10.8%. Also, the result in [10] was inactive.

Turning to `Cn1cccc1C(=O)N1CCC2(CC1)CCN(C(c1ccccc1)c1ccccc1)CC2`, the Potency was > 11.4 µM (inactive) in [1], 5.01 µM (active) in assay [3], > 46 µM (inactive) in assay [5] and 15.8 µM (active) in [8]. For the same molecule, the figures for the activity change, negative = inhibition in assay [2] and in assay [9] were -3.6% (inactive) and -19.5% (inactive), respectively. Also, the activity, negative = inhibition in assay [4] was -4.66% (inactive). For the same molecule, the Potency result in assay [6], in [7] and in assay [11] was “inactive” in each case. The max response in assay [9] (setting [14]) is 11.8%; in [9] (setting [15]), -8.47%. Further, the outcome in assay [10] was inactive.

`CS(=O)(=O)N1CCC2(CCCN(C(c3ccccc3)c3ccccc3)C2)CC1`: the Potency in assay [1] is > 11.4 µM (inactive); in assay [5], > 46 µM (inactive); in [11], 3.98 µM (active); in [13], 5.01 µM (active). In addition, the activity change, negative = inhibition in [2] was -6.2% (inactive); in assay [9], 2.84% (inactive). The Potency entry in assay [3], in [6], in [7] and in [8] was “inactive” throughout. Besides, the activity, negative = inhibition in [4] was 12.1% (inactive). For the same molecule, the max response in assay [9] (setting [14]) was 13.3%; in assay [9] (setting [15]), 16.2%. Further, the outcome in assay [10] was inactive.

Consider `Cn1cccc1C(=O)N1CCC[C@@]2(CCN(C(c3ccccc3)c3ccccc3)C2)C1`, for which the Potency in assay [1] was > 11.4 µM (inactive); in [3], 20 µM (active); in [5] it was > 46 µM (inactive). Also, the activity change, negative = inhibition was 0.163% (inactive) in [2] and 0.948% (inactive) in assay [9]. In addition, the activity, negative = inhibition in assay [4] is 9.39% (inactive). For the same molecule, the Potency entry in [6], in assay [7] and in assay [8] was “inactive” throughout. Also, the results for the max response in assay [9] (setting [14]) and in [9] (setting [15]) were 10.5% and 14.1%, respectively. Also, the result in [10] was inactive.
